Experimental data as given in PubChem BioAssay (EPA / NIEHS).
Inconclusive results are not listed. The source made the active and inactive calls. Rule for the calls, unless noted: active = hit-call score of the fitted dose curve at least 0.9, where 1 is the maximum; inconclusive = response in the unintended direction; inactive = score below 0.9.

How the values were obtained:
[1] = read-out: ABC Transporter (ABCB11), ABCB11 (gene 8647); test: CLD_ABCB11_6hr: CellzDirect (CLD) Gene Expression Assay for ABC Transporter (ABCB11) at 6 hours (AID 2283675);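 note: hits raise ABCB11 mRNA level so AC50 marks induction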
Procedure, shortened: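 Human primary hepatocytes (two donor preparations) given fresh chemical daily at multiple concentrations, vehicle 0.2% DMSO. ABCB11 mRNA induction measured 6 h after dosing by qNPA chemiluminescence versus DMSO; cytotoxicity annotated from morphology.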

[2] = CLD_ACTIN_6hr: CellzDirect (CLD) Gene Expression Assay for Baseline Control (Actin) at 6 hours (AID 2283676);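 note: active means increased actin mRNA relative to DMSO vehicle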
Procedure, shortened: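 Primary human hepatocytes dosed with fresh chemical solutions (vehicle 0.2% DMSO), harvested at 6 h. Actin mRNA quantified by quantitative nuclease protection assay with chemiluminescent read-out, as background control relative to DMSO.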

[3] = read-out: Cytochrome P450 2C19 (Homo sapiens) (UniProt P33261); test: CLD_CYP2C19_6hr: CellzDirect (CLD) Gene Expression Assay for xenobiotic metabolism (CYP2C19) at 6 hours (AID 2283678)
Procedure, shortened: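 Primary human hepatocytes from two donor preparations were dosed daily, with 0.2% DMSO as vehicle, and harvested 6 h after dosing. CYP2C19 mRNA induction was measured by qNPA chemiluminescence and fitted as gain of signal against DMSO.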

[4] = CCTE_Padilla_ZF_144hpf_TERATOSCORE: (Legacy) CCTE's 144 Hour Post-fertilization zebrafish Assay Teratoscore, Padilla Lab (AID 2283679; active = hit-call score of the fitted dose curve at least 0.9, where 1 is the maximum; inactive = score below 0.9;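 for AC50: zebrafish embryos with chorions exposed by immersion from 6-8 hpf to 5 dpf with daily renewal; teratogenicity score from eye scoring of death hatching and malformations at 144 hpf; higher score means more developmental defects relative to DMSO baseline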)
Procedure, shortened: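 Larvae scored by eye at 144 hpf for death, hatching and malformations after a day in clean Hanks'. Before that, daily-renewed exposure at 80 uM (0.4% DMSO, 26C) from roughly 6-8 hpf through 5 dpf, 4 embryos per chemical.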

[5] = read-out: Glyceraldehyde-3-phosphate dehydrogenase (Homo sapiens) (UniProt P04406); test: CLD_GAPDH_6hr: CellzDirect (CLD) Gene Expression Assay for Baseline Control (Glyceraldehyde 3-phosphate dehydrogenase) at 6 hours (AID 2283681);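 note: active means increased signal relative to DMSO vehicle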
Procedure, shortened: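 Primary human hepatocytes from two donor preparations, dosed at multiple concentrations with 0.2% DMSO vehicle; GAPDH mRNA measured 6 h after dosing by chemiluminescent quantitative nuclease protection assay (qNPA) on denatured lysates. Serves as background control; cytotoxicity annotated by morphology.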

[6] = read-out: xenobiotic metabolism (CYP1A2), CYP1A2 (gene 1544); test: CLD_CYP1A2_24hr: CellzDirect (CLD) Gene Expression Assay for xenobiotic metabolism (CYP1A2) at 24 hours (AID 2283683)
Procedure, shortened: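 Primary human hepatocytes from two donor preparations dosed daily with multiple concentrations of chemical, 0.2% DMSO vehicle. CYP1A2 mRNA at 24 h quantified by qNPA chemiluminescence; gain of signal analyzed relative to DMSO. Cytotoxicity flagged by phase-contrast morphology.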

[7] = read-out: Broad substrate specificity ATP-binding cassette transporter ABCG2 (Homo sapiens) (UniProt Q9UNQ0); test: CLD_ABCG2_24hr: CellzDirect (CLD) Gene Expression Assay for ABC Transporter (ABCG2) at 24 hours (AID 2283685)
Procedure, shortened: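 Primary human hepatocytes were dosed daily with ToxCast chemicals at multiple concentrations (vehicle 0.2% DMSO). ABCG2 mRNA was measured at 24 h by qNPA chemiluminescence; induction was scored as gain of signal versus DMSO.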

[8] = read-out: Cytochrome P450 2C9 (Homo sapiens) (UniProt P11712); test: CLD_CYP2C9_24hr: CellzDirect (CLD) Gene Expression Assay for xenobiotic metabolism (CYP2C9) at 24 hours (AID 2283688)
Procedure, shortened: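 Primary human hepatocytes from two donor preparations, dosed daily for two days at multiple concentrations; vehicle 0.2% DMSO. CYP2C9 mRNA induction at 24 h measured by qNPA chemiluminescence relative to DMSO; cytotoxicity annotated from morphology.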

[9] = read-out: alkyl and aryl transferase (GSTA2), GSTA2 (gene 2939); test: CLD_GSTA2_24hr: CellzDirect (CLD) Gene Expression Assay for alkyl and aryl transferase (GSTA2) at 24 hours (AID 2283693)
Procedure, shortened: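 Primary human hepatocytes (two donor preparations) dosed daily for two days with chemicals at multiple concentrations (vehicle 0.2% DMSO); GSTA2 mRNA at 24 h measured by qNPA chemiluminescence, gain-of-signal versus DMSO.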

[10] = read-out: Cytochrome P450 3A4 (Homo sapiens) (UniProt P08684); test: CLD_CYP3A4_24hr: CellzDirect (CLD) Gene Expression Assay for xenobiotic metabolism (CYP3A4) at 24 hours (AID 2283689)
Procedure, shortened: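 Primary human hepatocytes from two donors dosed daily with fresh compound for two days, 0.2% DMSO vehicle. CYP3A4 mRNA at 24 hr by qNPA chemiluminescence; gain-of-signal fit versus DMSO, cytotoxicity flagged by morphology.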

[11] = read-out: HMG-CoA synthase (HMGCS2), HMGCS2 (gene 3158); test: CLD_HMGCS2_24hr: CellzDirect (CLD) Gene Expression Assay for HMG-CoA synthase (HMGCS2) at 24 hours (AID 2283691)
Procedure, shortened: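 Primary human hepatocytes from two donor preparations, dosed daily with fresh solutions; vehicle 0.2% DMSO, 24 h harvest. HMGCS2 mRNA quantified by qNPA with S1 nuclease digestion and chemiluminescence; gain fitted versus DMSO, cytotoxicity annotated by morphology.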

[12] = read-out: sulfotransferase (SULT2A), SULT2A1 (gene 6822); test: CLD_SULT2A_24hr: CellzDirect (CLD) Gene Expression Assay for sulfotransferase (SULT2A) at 24 hours (AID 2283694)
Procedure, shortened: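 Primary human hepatocytes from two donor preparations were dosed daily with fresh solutions, vehicle 0.2% DMSO. At 24 h, lysates went to quantitative nuclease protection (qNPA) with S1 digestion and chemiluminescent readout. Cytotoxicity was annotated from phase-contrast morphology.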

[13] = read-out: Cytochrome P450 2B6 (Homo sapiens) (UniProt P20813); test: CLD_CYP2B6_6hr: CellzDirect (CLD) Gene Expression Assay for xenobiotic metabolism (CYP2B6) at 6 hours (AID 2283677);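 note: actives raise CYP2B6 transcript above DMSO baseline so AC50 marks an inducer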
Procedure, shortened: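 Primary human hepatocytes dosed with chemicals at multiple concentrations, vehicle 0.2% DMSO; CYP2B6 mRNA induction measured 6 h after dosing by quantitative nuclease protection assay with chemiluminescence, gain of signal fitted relative to DMSO.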

[14] = read-out: HMG-CoA synthase (HMGCS2), HMGCS2 (gene 3158); test: CLD_HMGCS2_6hr: CellzDirect (CLD) Gene Expression Assay for HMG-CoA synthase (HMGCS2) at 6 hours (AID 2283682);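 note: actives raise HMGCS2 transcript above the 0.2% DMSO vehicle baseline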
Procedure, shortened: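 Primary human hepatocytes dosed daily with fresh chemical, 0.2% DMSO vehicle; HMGCS2 mRNA measured at 6 h by qNPA chemiluminescence. Gain of signal fitted against DMSO; cytotoxicity flagged from phase-contrast morphology.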

[15] = read-out: Cytochrome P450 2B6 (Homo sapiens) (UniProt P20813); test: CLD_CYP2B6_24hr: CellzDirect (CLD) Gene Expression Assay for xenobiotic metabolism (CYP2B6) at 24 hours (AID 2283686)
Procedure, shortened: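 Primary human hepatocytes dosed daily for two days with fresh solutions, harvested at 24 hours; mRNA induction quantified by qNPA chemiluminescence, gain of signal vs 0.2% DMSO vehicle. Cytotoxicity annotated from phase-contrast morphology.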

[16] = read-out: organic anion transporter (SLCO1B1), SLCO1B1 (gene 10599); test: CLD_SLCO1B1_24hr: CellzDirect (CLD) Gene Expression Assay for organic anion transporter (SLCO1B1) at 24 hours (AID 2283690)
Procedure, shortened: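 Primary human hepatocytes (two donor preparations) dosed daily for two days with chemicals at multiple concentrations, 0.2% DMSO vehicle. SLCO1B1 mRNA at 24 h measured by qNPA chemiluminescence; induction fitted relative to DMSO.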

[17] = read-out: ABC Transporter (ABCB1), ABCB1 (gene 5243); test: CLD_ABCB1_24hr: CellzDirect (CLD) Gene Expression Assay for ABC Transporter (ABCB1) at 24 hours (AID 2283684)
Procedure, shortened: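 Primary human hepatocytes, two donor preparations, dosed daily with fresh solutions; vehicle 0.2% DMSO; harvested at 24 h. ABCB1 mRNA measured by quantitative nuclease protection assay (chemiluminescence); morphology-based cytotoxicity annotated.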

[18] = read-out: Cytochrome P450 3A4 (Homo sapiens) (UniProt P08684); test: CLD_CYP3A4_6hr: CellzDirect (CLD) Gene Expression Assay for xenobiotic metabolism (CYP3A4) at 6 hours (AID 2283680)
Procedure, shortened: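 Primary human hepatocytes (two donor preparations) dosed; CYP3A4 mRNA harvested at 6 h and quantified by qNPA chemiluminescence. Gain of signal fitted against 0.2% DMSO vehicle; cytotoxicity flagged by phase-contrast morphology.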

[19] = read-out: ABC Transporter (ABCB1), ABCB1 (gene 5243); test: CLD_ABCB1_48hr: CellzDirect (CLD) Gene Expression Assay for ABC Transporter (ABCB1) at 48 hours (AID 2283695)
Procedure, shortened: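 Primary human hepatocytes from two donor preparations dosed daily on two consecutive days with 0.2% DMSO vehicle. Harvest at 48 h. ABCB1 mRNA quantified by qNPA with chemiluminescence and fitted for gain of signal versus DMSO.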

Measured: AC50

Sequence of Cytochrome P450 3A4 (Homo sapiens) (P08684 whole entry, looked up): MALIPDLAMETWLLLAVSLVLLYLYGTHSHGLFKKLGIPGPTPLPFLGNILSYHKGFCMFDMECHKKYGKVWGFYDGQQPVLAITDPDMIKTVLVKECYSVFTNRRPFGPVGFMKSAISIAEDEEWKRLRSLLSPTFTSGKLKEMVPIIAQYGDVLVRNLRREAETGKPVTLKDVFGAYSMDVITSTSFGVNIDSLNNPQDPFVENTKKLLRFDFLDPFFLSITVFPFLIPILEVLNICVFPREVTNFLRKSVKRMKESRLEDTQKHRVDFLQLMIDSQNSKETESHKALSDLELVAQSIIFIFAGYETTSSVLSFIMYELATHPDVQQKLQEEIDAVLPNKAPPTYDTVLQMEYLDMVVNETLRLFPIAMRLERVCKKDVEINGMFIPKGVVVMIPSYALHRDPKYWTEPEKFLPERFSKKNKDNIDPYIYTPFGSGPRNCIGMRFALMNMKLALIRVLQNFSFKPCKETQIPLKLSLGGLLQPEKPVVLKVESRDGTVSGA
Sequence of Broad substrate specificity ATP-binding cassette transporter ABCG2 (Homo sapiens) (Q9UNQ0 whole entry, looked up): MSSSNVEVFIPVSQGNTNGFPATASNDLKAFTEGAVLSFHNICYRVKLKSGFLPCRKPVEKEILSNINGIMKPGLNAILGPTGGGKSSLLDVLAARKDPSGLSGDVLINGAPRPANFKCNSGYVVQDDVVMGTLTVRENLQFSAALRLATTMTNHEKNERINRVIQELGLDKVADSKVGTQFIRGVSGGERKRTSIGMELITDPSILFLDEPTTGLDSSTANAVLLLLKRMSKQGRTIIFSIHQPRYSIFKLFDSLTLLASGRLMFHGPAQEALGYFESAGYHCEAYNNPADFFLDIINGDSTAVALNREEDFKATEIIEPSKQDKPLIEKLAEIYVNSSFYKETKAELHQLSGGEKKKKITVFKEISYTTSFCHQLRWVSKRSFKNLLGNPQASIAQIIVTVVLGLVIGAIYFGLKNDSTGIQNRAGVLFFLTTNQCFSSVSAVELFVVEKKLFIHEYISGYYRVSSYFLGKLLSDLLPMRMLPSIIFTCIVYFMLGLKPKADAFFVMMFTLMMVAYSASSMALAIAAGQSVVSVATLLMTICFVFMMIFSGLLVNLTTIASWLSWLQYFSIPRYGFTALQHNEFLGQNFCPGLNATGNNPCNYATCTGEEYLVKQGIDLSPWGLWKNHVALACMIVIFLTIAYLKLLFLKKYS
Sequence of Cytochrome P450 2C19 (Homo sapiens) (P33261 whole entry, looked up): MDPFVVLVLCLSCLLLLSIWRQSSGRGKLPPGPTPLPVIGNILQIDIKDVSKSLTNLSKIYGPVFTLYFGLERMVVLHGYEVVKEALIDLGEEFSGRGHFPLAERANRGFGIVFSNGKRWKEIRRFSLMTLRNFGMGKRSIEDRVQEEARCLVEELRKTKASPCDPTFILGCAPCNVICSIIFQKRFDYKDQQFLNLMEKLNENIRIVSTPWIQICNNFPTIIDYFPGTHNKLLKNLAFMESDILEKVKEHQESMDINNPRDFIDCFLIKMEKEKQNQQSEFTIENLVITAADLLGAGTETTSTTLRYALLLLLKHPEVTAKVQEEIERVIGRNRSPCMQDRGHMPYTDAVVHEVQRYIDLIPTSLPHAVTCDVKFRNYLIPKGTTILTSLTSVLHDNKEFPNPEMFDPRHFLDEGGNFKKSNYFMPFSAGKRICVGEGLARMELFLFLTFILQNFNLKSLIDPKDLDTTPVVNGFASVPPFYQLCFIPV
Sequence of Glyceraldehyde-3-phosphate dehydrogenase (Homo sapiens) (P04406 whole entry, looked up): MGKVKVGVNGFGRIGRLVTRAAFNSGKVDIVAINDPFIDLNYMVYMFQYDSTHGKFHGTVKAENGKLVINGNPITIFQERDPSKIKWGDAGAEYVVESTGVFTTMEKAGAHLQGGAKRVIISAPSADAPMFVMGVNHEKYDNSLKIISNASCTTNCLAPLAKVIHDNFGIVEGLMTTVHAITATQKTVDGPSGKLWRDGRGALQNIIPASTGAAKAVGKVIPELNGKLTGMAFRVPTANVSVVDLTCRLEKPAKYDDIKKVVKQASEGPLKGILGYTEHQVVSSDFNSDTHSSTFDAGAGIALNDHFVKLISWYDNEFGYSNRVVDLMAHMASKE

CCOc1nc(C(Cl)(Cl)Cl)ns1
inactive: [1] | [2] | [3] | [4] | [5] | [6] | [7] | [8] | [9]

COCc1cnc(C2=NC(C)(C(C)C)C(=O)N2)c(C(=O)O)c1 (stereo not drawn)
active: [4] 5.5 µM
inactive: [1] | [2] | [3] | [5] | [7] | [8] | [10] | [11] | [9] | [12]

CS(=O)(=O)c1cc(C(F)(F)F)ccc1C(=O)c1cnoc1C1CC1
active: [14] 3.97 µM | [15] 6.01 µM
not listed: [7] | [8] | [10] | [11] | [17] | [18] | [19]
inactive: all other assays above

CNC(=O)Oc1cccc2ccccc12
active: [13] 6.15 µM | [4] 60.8 µM | [6] 2.83 µM | [15] 7.28 µM
inactive: [1] | [2] | [7] | [9]

Cc1nc(N(C)C)nc(OC(=O)N(C)C)c1C
active: [13] 3.94 µM | [6] 3.66 µM | [15] 4.29 µM | [10] 20 µM
inactive: [1] | [2] | [4] | [7] | [8] | [11] | [12]

COCC(C)N(C(=O)CCl)c1c(C)csc1C (stereo not drawn)
inactive: [1] | [2] | [5] | [17] | [7] | [8] | [16] | [9]
active: [13] 6.94 µM | [4] 60.8 µM | [15] 11.9 µM

CCCC(=NOCC)C1=C(O)CC(CC(C)SCC)CC1=O (stereo not drawn)
active: [18] 20 µM | [15] 28.9 µM
inactive: [1] | [2] | [13] | [4] | [5] | [7] | [8] | [16]

COC(=O)NS(=O)(=O)c1ccc(N)cc1
not listed: [5] | [7] | [8] | [12] | [17] | [19]
inactive: all other assays above

CC(C)(C)C(=O)C(Oc1ccc(Cl)cc1)n1cncn1 (stereo not drawn)
inactive: [1] | [3] | [5] | [7] | [8]
active: [13] 3.95 µM | [4] 17.4 µM | [6] 9.31 µM | [15] 4.5 µM

COc1cc(OC)nc(NC(=O)NS(=O)(=O)c2ncccc2OCC(F)(F)F)n1
inactive: [1] | [2] | [13] | [3] | [4] | [14] | [6] | [17] | [8] | [10]

CC1(C)CON(Cc2ccccc2Cl)C1=O
active: [13] 3.31 µM | [18] 1.89 µM | [15] 20 µM
not listed: [8] | [10] | [11] | [19]
inactive: all other assays above

COP(=S)(OC)Oc1ccc([N+](=O)[O-])c(C)c1
inactive: [1] | [2] | [3] | [5] | [16] | [9]
active: [13] 1.46 µM | [4] 50 µM | [6] 1.38 µM | [15] 0.692 µM

CO/N=C(/C1=NOCCO1)c1ccccc1Oc1ncnc(Oc2ccccc2Cl)c1F
active: [4] 0.182 µM
inactive: [1] | [2] | [5] | [6] | [17] | [7] | [15] | [8] | [16] | [9]

CCNP(=S)(OC)O/C(C)=C/C(=O)OC(C)C (stereo not drawn)
inactive: [1] | [2] | [5] | [14] | [8]
active: [13] 0.84 µM | [4] 40.6 µM | [6] 4.58 µM | [15] 0.981 µM

O=c1n(Cl)c(=O)n(Cl)c(=O)n1Cl
active: [6] 3.33 µM
not listed: [2] | [7] | [10] | [11] | [12] | [17]
inactive: all other assays above

OC(c1ccc(Cl)cc1)(c1ccc(Cl)cc1)C(Cl)(Cl)Cl
inactive: [1] | [3] | [5] | [6] | [7] | [8] | [16]
active: [13] 3.96 µM | [4] 12 µM | [15] 4.08 µM | [10] 4.09 µM
